# Assay outcomes from PubChem BioAssay.
# Shown are actives, neighbours in structure and some others; about 15% of the full set was active somewhere.
# Pf growth 48h: Primary qHTS for delayed death inhibitors of the malarial parasite plastid, 48 hour incubation | P. falciparum luciferase growth in erythrocytes, 48 h | Potency, µM (series often up to 28.7 µM), hits mostly inhibitors | 310,000 compounds, 5.9% hits
#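 Luciferase-expressing parasites in RBCs, 2% Hct / 0.1% parasitemia final; RPMI 1640 + 0.5% Albumax; 37 C, 5% CO2, one generation; luminescence read-out, lower signal = inhibition.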
# HCV inh: qHTS Assay for Inhibitors of Hepatitis C Virus (HCV); Potency, µM (doses to about 41.8 µM), most hits filed as inhibitors; Huh7.5.1 HCVcc-Cre infection, luciferase reporter, 44 h; AID 651820, 2012; 340,000 compounds, 3.4% hits
#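 Cells seeded at 1,000/well and cultured 4 h, then compounds added followed by HCVcc-Cre virus (~0.5 moi). After 44 h further culture, luciferase substrate was added, plates held 15 min at room temperature, and luminescence read for 15 sec.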
# Sm TGR inh: qHTS Assay for the Inhibitors of Schistosoma Mansoni Peroxiredoxins; Schistosoma mansoni thioredoxin glutathione reductase (TGR), Q962Y6; purified TGR, DTNB reduction, TNB absorbance 405 nm; Potency, µM (top dose mostly 114 µM), hits mostly inhibitors; 360,000 compounds, 3% hits; AID 485364, 2010; further: nearly all actives have a fitted effect of over 60% in size
#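 TGR 20 nM + NADPH 100 uM (dispensed conc.), cpd preinc 15 min RT; start with NADPH (500 uM addition) then DTNB (15 mM addition). Kinetic TNB absorbance, 405 nm filter. Four-parameter Hill fit across titration.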
# HCMV inh: qHTS Assay for inhibitors of the human cytomegalovirus (HCMV) | 410,000 compounds, 4.5% hits | AID 1259415, 2018 | HFF cells, HCMV-luciferase reporter, 72 h; stronger effect = lower value | activity change, negative = inhibition, % at 57.5 µM; in the data active means activity change below about -60%; inconclusive means no clear call, values can overlap the other calls; inactive means above about -39%
#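 After 16 h attachment at 37C, HFF cells received test compound and HCMV-luciferase (1 PFU/cell); reporter luminescence read 72 h later, data normalized against buffer-only and known inhibitor Salinomycin.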
# SARS PLpro yeast: qHTS of Yeast-based Assay for SARS-CoV PLP; S. cerevisiae expressing SARS-CoV PLpro, growth rescue; Potency, µM (highest dose often 32.9 µM), actives largely listed as activators; AID 485353, 2010; 330,000 compounds, 0.19% hits; calls by dose curve; further: nearly all actives have a fitted effect of over 55% in size
# Pf growth 96h: Primary qHTS for delayed death inhibitors of the malarial parasite plastid, 96 hour incubation. P. falciparum luciferase reporter growth, 96 h. Potency, µM (titrated, usually from 28.7 µM), most hits filed as inhibitors. 320,000 compounds, 6.9% hits
#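 Plates of compound plus infected erythrocytes (2% hematocrit, 0.05% parasitemia final) incubate 96 hours, 37 C, 5% CO2. Detection reagent added; reduced luminescence from the parasites' luciferase reporter flags inhibition.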
# A number is an active result; i = inactive; ? = inconclusive; nt = no result given; + = active, no number; ! = not confirmed by another sample; [ ] = remark or other dose. Unless noted, the call rests on the fitted dose curve; in most records, active means well fitted curve in the direction sought with a large enough effect; inconclusive means small, poorly fitted or top-dose-only effect, or another doubt; inactive means no such curve, though single readings can be large; an effect the other way counts as inactive or inconclusive.
SMILES,Pf growth 48h,HCV inh,Sm TGR inh,HCMV inh,SARS PLpro yeast,Pf growth 96h
Cc1ccc2nc(-c3ccncc3)cc(C(=O)Nc3ccc(F)cc3C)c2c1,6.6µM,i,i,i,i,?
Cc1ccc([N+](=O)[O-])cc1NC(=S)NCCc1ccccc1,i,i,i,i,i,13.1µM
CCOC1=C2[C@H](c3ccccc3Cl)N(S(=O)(=O)c3ccc(C)cc3)C[C@H]2C(C#N)(C#N)C(C#N)(C#N)C1,nt,nt,nt,i,nt,nt
NC(=O)CSc1nc2scc(-c3ccco3)c2c(=O)n1-c1ccccc1,i,?,?,i,i,nt
Cc1ccc([N+](=O)[O-])cc1NC(=O)c1ccccc1,i,i,i,?,i,2.08µM
Fc1cccc(Cc2c(-c3ccco3)nc3c4ccccc4ccn23)c1,nt,nt,nt,i,nt,nt
Cc1cc(C)c(NC(=O)CNC(=O)COC(=O)C2=COCCO2)c(C)c1,i,?,i,i,i,i
O=C(Nc1cccc(S(=O)(=O)N2CCCCCC2)c1)C1CC(=O)N(c2ccc3c(c2)OCCO3)C1 (stereo unspecified),i,?,i,i,i,i
Cc1nn(Cc2ccccc2Cl)c(C)c1NC(=O)/C=C/c1cnn(C)c1,i,i,i,i,i,i
Cc1sc2c(c1C)CN(C1CC(C)(C)NC(C)(C)C1)CN2C(=O)c1ccco1,?,?,25µM,nt,i,i
O=C(CCS(=O)(=O)c1ccc(Br)cc1)NCCc1ccccc1,i,i,50µM,i,i,i
COc1ccc(CCNc2nc(-c3sc(C)nc3C)cs2)cc1OC,nt,12.6µM,i,i,i,?
COc1ccc(CCNc2ncnc3cc(OC)c(OC)cc23)cc1OC,13µM,10µM,nt,i,i,i
Cc1ccn(CCC(=O)NC2CC(C)(C)Cc3c2cnn3-c2ccccc2C)n1 (stereo unspecified),i,i,?,i,?,?
CCCCOC(=O)Cn1c(=O)c2c(nc3n2CCCCN3c2ccc(C)cc2)n(C)c1=O,7.4µM,?,i,i,i,i
COc1ccc2[nH]c(=O)c(CN(C(=O)C3CCCO3)c3cccc(C)c3)cc2c1 (stereo unspecified),i,i,i,nt,i,8.3µM
COC(=O)C1NN=C(C(=O)c2ccc(Cl)cc2)C1c1ccc(OC)cc1 (stereo unspecified),i,i,i,i,i,i
C[n+]1ccccc1/C=C/c1ccc2ncccc2c1,1.2µM,i,i,i,i,?
CC(C)(C)Cc1c(-c2ccc(F)cc2)nc2ccc(Br)cn12,nt,nt,nt,-75.9,nt,nt
O=C(COc1ccc(Br)cc1)N1CCN(S(=O)(=O)/C=C/c2ccccc2)CC1,?,?,i,i,i,12µM
O=C1NC(=O)C(=Cc2ccc(Sc3ccccc3)o2)C(=O)N1,i,i,50µM,i,i,i
CCC(C)(C)NC(=O)C(c1cccc(OC)c1)N(C(=O)CNC(=O)c1cccs1)c1cccnc1 (stereo unspecified),?,i,i,i,i,i
O=C(CCS(=O)(=O)c1ccc(Br)cc1)Nc1ccccn1,i,i,3.2µM,?,i,i
CCOc1cc2[nH]c(=S)n(CCC(=O)N3CCc4ccccc4C3)c(=O)c2cc1OCC,?,i,i,?,i,9.3µM
Cc1cccc(-c2cc(C(=O)Nc3cccnc3)c3ccccc3n2)c1,?,i,i,?,i,?
CCOC(=O)C1(c2ccccc2)CCN(CCC(=O)Nc2cccc(Br)c2)CC1,?,11µM,i,?,i,?
Cc1ccn2cc(-c3ccc(NS(=O)(=O)c4ccccc4)cc3)nc2c1,13.1µM,11.2µM,i,i,i,i
